In the supplement of paper PMC10127200:
Structures can show the parent of a compound that is named as a salt.

Legend:
Assay in all cases: Euclidean distance of Cell Painting phenotypic profile (signed KS, 77 features) to DMSO centroid (dimensionless distance); 5 or 10 uM (library dependent); higher = stronger phenotypic change vs DMSO (phenoactivity)
Settings in all cases: 48 h
786-O = test system: 786-O
In short: (§1)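 Stained cells were imaged confocally at 20X with 9 fields per well, after 48 h of exposure to library compounds at 10 or 5 uM (set by library; 0.1% DMSO final). The cells were five cancer lines and a healthy fibroblast line. From the images, Harmony extracted 77 features, each expressed as a signed Kolmogorov-Smirnov statistic relative to same-plate vehicle wells. Phenoactivity is measured as Euclidean distance to the median vehicle profile, using plate-position-corrected, correlation-weighted profiles averaged across replicates at the top dose.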

A549 = test system: A549
In short: as §1

DU145 = test system: DU145
In short: as §1

FB = test system: FB
In short: as §1

HEPG2 = test system: HEPG2
In short: as §1

OVCAR4 = test system: OVCAR4
In short: as §1

SMILES	Euclidean distance (786-O)	Euclidean distance (A549)	Euclidean distance (DU145)	Euclidean distance (FB)	Euclidean distance (HEPG2)	Euclidean distance (OVCAR4)
CNC(=C[N+](=O)[O-])NCCSCc1ccc(CN(C)C)o1 [Ranitidine]	0.881	0.596	0.696	0.903	1.02	0.83
O=C(O)COC(=O)Cc1ccccc1Nc1c(Cl)cccc1Cl [Aceclofenac]	1.26	0.455	1.1	0.795	0.607	0.86
CN1C(CCl)Nc2cc(Cl)c(S(N)(=O)=O)cc2S1(=O)=O (configuration not stated) [Methyclothiazide]	1.01	0.722	0.72	0.776	0.485	1.52
CNCCc1ccccn1 [Betahistine]	1.31	0.763	0.72	1.01	0.628	0.854
CCCCCCCCCCCCCCCCOP(=O)([O-])OCC[N+](C)(C)C [Miltefosine]	1.74	1.27	1.17	1.39	1.15	1.63
N=C(N)Nc1ccc(C(=O)Oc2ccc3cc(C(=N)N)ccc3c2)cc1 [Nafamostat Mesylate]	1.58	1.62	1.06	1.02	0.93	1.24
C[C@H]1CN(C[C@H](Cc2ccccc2)C(=O)NCC(=O)O)CC[C@@]1(C)c1cccc(O)c1 [Alvimopan dihydrate]	0.875	0.429	1.89	0.594	0.342	0.96
Cc1ccnc2c1NC(=O)c1cccnc1N2C1CC1 [Nevirapine]	1.2	0.789	0.803	0.827	1.93	0.872
CCOc1nc2cccc(C(=O)O)c2n1Cc1ccc(-c2ccccc2-c2nnn[nH]2)cc1 [Candesartan]	2.07	1.74	1.69	3.34	0.856	1.84
C[C@]12CC[C@@H]3c4ccc(O)cc4CC[C@H]3[C@@H]1C[C@@H](O)[C@@H]2O [Estriol]	1.2	0.835	1.5	0.871	0.511	1.2
COc1cc(-c2cc(-c3cccc(O)c3)cnc2N)cc(OC)c1OC	2.06	2.24	1.46	2.23	1.93	1.77
CCn1cc(C(=O)O)c(=O)c2ccc(C)nc21 [Nalidixic acid]	1.33	0.755	1.12	1.07	0.602	1.5
Cn1cc(-c2ccc3nnc(Sc4ccc5ncccc5c4)n3n2)cn1	1.56	2.02	1.64	0.87	0.766	0.987
C=CC(=O)Nc1cccc(Nc2nc(Nc3ccc(Oc4ccnc(C(=O)NC)c4)cc3)ncc2F)c1	1.82	1.47	1.48	2.2	2.3	1.63
OC(CCCN1CCCCC1)(c1ccccc1)c1ccccc1 [Diphenidol HCl]	1.04	0.66	0.884	0.867	0.89	1.09
C[C@@H]1COCCN1c1cc(C2([S@](C)(=N)=O)CC2)nc(-c2cc[nH]c3nccc2-3)n1	2.52	2.73	2.21	3.12	2.29	2.88
[O-][n+]1cccc(-c2nc3c(Cl)cccc3cc2[C@@H](Nc2ncnc3cccnc23)C(F)(F)F)c1 [Seletalisib (UCB-5857)]	1.2	0.825	1.4	1.69	1.73	2.03
O=C1NS(=O)(=O)c2ccccc21 [Saccharin]	1.09	0.449	0.729	0.738	0.461	0.73
CCN1CCCC1CNC(=O)c1cc(S(=O)(=O)CC)c(N)cc1OC (configuration not stated) [Amisulpride]	1.04	0.717	1.15	1.07	0.566	1.01

SMILES	Euclidean distance (786-O)	Euclidean distance (A549)	Euclidean distance (DU145)	Euclidean distance (FB)	Euclidean distance (HEPG2)	Euclidean distance (OVCAR4)
c1cc(CN2CCCNCCNCCCNCC2)ccc1CN1CCCNCCNCCCNCC1 [Plerixafor (AMD3100)]	0.664	1.12	0.673	0.848	0.976	1.03
CCCN[C@H]1CCc2nc(N)sc2C1 [Pramipexole]	1.54	0.915	1.04	0.837	0.869	1.19
CCCCCCOC(=O)NC(=N)c1ccc(NCc2nc3cc(C(=O)N(CCC(=O)OCC)c4ccccn4)ccc3n2C)cc1 [Dabigatran Etexilate]	1.9	1.35	1.17	1.58	1.58	1.47
COc1ccc(C2CC(=O)c3c(O)cc(OC4OC(COC5OC(C)C(O)C(O)C5O)C(O)C(O)C4O)cc3O2)cc1OC (configuration not stated) [Methyl-Hesperidin]	0.924	0.527	1.16	0.637	0.966	1.25
N#CC1(c2ccc(NC(=O)c3cccnc3NCc3ccncc3)cc2)CCCC1 [Apatinib]	0.955	1.12	0.92	2.3	1.34	0.799
CC(S)C(=O)NCC(=O)O (configuration not stated) [Tiopronin]	1.57	0.822	1.09	0.869	2.07	1.32
CC(C)OC(=O)OCOP(=O)(CO[C@H](C)Cn1cnc2c(N)ncnc21)OCOC(=O)OC(C)C [Tenofovir Disoproxil Fumarate]	3.16	2.92	1.88	3.17	3.46	2.99
CO[C@H]1/C=C/O[C@@]2(C)Oc3c(C)c(O)c4c(O)c(c(/C=N/N5CCN(C)CC5)c(O)c4c3C2=O)NC(=O)/C(C)=C\C=C\[C@H](C)[C@H](O)[C@@H](C)[C@@H](O)[C@@H](C)[C@H](OC(C)=O)[C@@H]1C [Rifampin]	1.56	0.64	1.44	1.36	2.28	1.14
CC1=C(C(=O)OCCN(Cc2ccccc2)c2ccccc2)C(c2cccc([N+](=O)[O-])c2)C(P2(=O)OCC(C)(C)CO2)=C(C)N1 (configuration not stated) [Efonidipine]	1.73	1.93	1.02	0.739	0.968	0.999
CN(C)CCC=C1c2ccccc2C=Cc2ccccc21 [Cyclobenzaprine HCl]	1.1	1.26	1.14	1.88	1.52	1.16
CN(C)C(=O)c1cc2cnc(Nc3ccc(N4CCNCC4)cn3)nc2n1C1CCCC1	2.35	1.67	1.46	3.9	1.9	1.81
C=C1CC[C@H](O)C/C1=C/C=C1\CCC[C@]2(C)[C@@H]([C@H](C)CCCC(C)(C)O)CC[C@@H]12 [Calcifediol]	1.61	0.811	0.927	1.4	0.618	2.24
COc1ccc(-c2cc(=O)c3c(O)cc(O)cc3o2)cc1O [Diosmetin]	2.12	1.03	0.892	1.37	1.25	1.26
CC1(C)O[C@@H]2[C@@H](CO[C@@]3(COS(N)(=O)=O)OC(C)(C)O[C@@H]23)O1 [Topiramate]	1.24	1.07	0.829	0.965	0.72	0.977
CC(C)(C#N)c1cc(Cn2cncn2)cc(C(C)(C)C#N)c1 [Anastrozole]	1.11	0.727	0.702	0.902	0.572	1.41
O=C(O)/C=C/c1ccc(O)c(O)c1 [Caffeic Acid]	0.946	0.603	1.61	0.961	0.639	1.23
CCn1cc(C(=O)O)c(=O)c2cc(F)c(N3CCNC(C)C3)c(F)c21 (configuration not stated) [Lomefloxacin HCl]	0.907	0.839	0.681	0.822	0.796	0.657
Cc1cc(-c2ccc(CC(=O)Nc3ccc(-c4cccnc4)cc3)cc2)ccn1	1.31	1.03	0.823	1.02	0.787	1.36
